PKM2 activator – qHTS Assay for Activators of Human Muscle isoform 2 Pyruvate Kinase. purified PKM2, Kinase-Glo ATP luminescence, activation; response scale: 0% is enzyme alone, no compound. Potency, µM (titrated, usually from 57.5 µM), inactives show at the top dose activation, usual class: activators. 0.34% of 260,000 active. AID 1631, 2009; also: potency is read from the fitted curve at half-maximal effect; % is scaled to controls: 0 for no effect and ±100 for the full control effect; nearly all actives have a fitted effect of over 55% in size
Target sequence (P14618 whole entry, looked up, canonical isoform): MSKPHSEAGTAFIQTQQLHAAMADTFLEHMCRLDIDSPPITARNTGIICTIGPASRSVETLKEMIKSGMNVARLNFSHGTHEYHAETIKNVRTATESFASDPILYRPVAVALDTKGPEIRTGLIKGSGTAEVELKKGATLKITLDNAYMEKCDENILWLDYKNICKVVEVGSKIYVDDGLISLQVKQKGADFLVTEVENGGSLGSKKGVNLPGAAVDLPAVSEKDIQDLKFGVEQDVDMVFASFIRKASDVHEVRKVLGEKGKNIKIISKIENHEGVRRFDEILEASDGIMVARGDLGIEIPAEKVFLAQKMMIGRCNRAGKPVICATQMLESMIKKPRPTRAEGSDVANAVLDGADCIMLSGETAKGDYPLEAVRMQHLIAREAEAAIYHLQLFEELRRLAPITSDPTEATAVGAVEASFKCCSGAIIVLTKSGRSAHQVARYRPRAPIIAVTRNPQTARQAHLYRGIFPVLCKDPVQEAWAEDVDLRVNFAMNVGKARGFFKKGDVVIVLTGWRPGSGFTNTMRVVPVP
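ATP formation by purified human PK-M2, quantified via coupled luciferase luminescence after 1 h at room temperature with 0.1 mM ADP and 0.5 mM PEP final.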
Apoferritin bind – qHTS Assay for Identification of Novel General Anesthetics; apoferritin/1-aminoanthracene competitive binding, fluorescence; Ferritin light chain (Equus caballus), P02791; 0.074% of 350,000 active; Potency, µM (highest dose often 77.5 µM), for the others: top-dose activity change, negative = displacement, actives largely listed as inhibitors; also: potency is read from the fitted curve at half-maximal effect; % is scaled to controls: 0 for no effect and ±100 for the full control effect; nearly all actives have a fitted effect of over 20% in size
Target sequence (P02791 2-175 limits assumed): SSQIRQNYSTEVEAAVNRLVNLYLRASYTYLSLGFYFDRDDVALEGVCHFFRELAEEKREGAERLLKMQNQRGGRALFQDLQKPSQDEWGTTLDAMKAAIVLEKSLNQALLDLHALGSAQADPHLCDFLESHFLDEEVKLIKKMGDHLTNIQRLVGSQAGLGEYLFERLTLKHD
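10 uM apoferritin + 50% sat. 1-AMA, PBS; cpd 10 min RT; Ex380/Em535 endpoint; normalized to free probe vs complex; 4-param Hill fit; propofol titration as pos. ctrl.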
IL2 activator – qHTS of IL-2 Activators. IL-2 activation reporter assay, cell-based qHTS; stimulated with anti-CD3/CD4/CD28 beads; in transgenic mouse T cells. activation, % (series mostly up to about 46 µM). 0.065% of 360,000 active. AID 652025, 2013; in the data active = activation above about 50%; inconclusive = mostly about 30% to 49%; also: 0% is about no effect
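Unstimulated transgenic mouse T cells preincubated 60 min with compound, then stimulated with anti-CD3/anti-CD4-coated beads plus anti-CD28 for 18 h at 37 degrees C. IL-2 response read as EGFP and DsRed fluorescence by plate cytometry.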
Integrin act MD – qHTS for Activators of Integrin-Mediated Alleviation for Muscular Dystrophy; 0.064% of 350,000 active; AID 624291, 2012; alpha7betagal myoblasts, beta-gal FDG fluorescence, 48 h; Potency, µM (titrated, usually from 38.3 µM), for the others: at the highest dose activation, usual class: activators;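 also: potency is read from the fitted curve at half-maximal effect; 100% = response of the positive control SU9516; nearly all actives have a fitted effect of over 60% in size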
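alpha7betagal+/- myoblasts (passage 13, 250/well) treated 48 h at 37C with compounds at 1:260 dilution of DMSO stock. Lysed, then beta-galactosidase activity read as FDG fluorescence (ex 480/em 540) after 30 min, with pre-read for autofluorescence.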
BRCA1 expr up – qHTS Assay to Identify Small Molecule Activators of BRCA1 Expression; MCF7-BRCA1-FFLuc reporter, luminescence, 48 h; response scale: scaled: vehicle 0%, 10 µM genistein 100%; Potency, µM (top dose mostly 46.1 µM), without a hit: at the highest dose activation, usual class: activators; 1.1% of 380,000 active; AID 624202, 2012; also: potency is read from the fitted curve at half-maximal effect; nearly all actives have a fitted effect of over 80% in size
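MCF7 cells carrying a BRCA1-firefly luciferase reporter (2000 cells/well, phenol-red free MEM) were attached for 2 h at 37 °C, then given compounds for 48 h. Luminescence was read 15 min after luciferase reagent; activity normalized to genistein (10 microM) and DMSO.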
* hit, by the source's call; ? = inconclusive; . = no result given; [ ] = dose if it differs, or a comment. In the library only some 1.3% were active in any assay of this set; here they are far more common. Unless noted, calls follow the shape of the dose curve; as a rule, active = well fitted curve in the direction sought with a large enough effect; inconclusive = small, poorly fitted or top-dose-only effect, or another doubt; inactive = no such curve, though single readings can be large; an effect the other way counts as inactive or inconclusive.

SMILES	PKM2 activator	Apoferritin bind	IL2 activator	Integrin act MD	BRCA1 expr up
O=C(CCc1ccccc1)Nc1ccc2c(c1)OCCO2	1%	?	2	-10%	11µM*
O=C(Nc1ccc2c(c1)OCO2)Nc1ccc(Br)cn1	-18%	8%	0	13%[7.66 µM]	2.8µM*
COc1cc(C(=O)N/N=c2/sc3ccccc3n2C)cc(OC)c1OC	-14%	4%	-1	14%	-24%
O=C(CSc1ccc(-c2cccs2)nn1)N1CCCCCC1	-5%	-16%	0	-6%	13µM*
COc1ccc(N(C(=O)c2snc(C(N)=O)c2N)C(C(=O)NC2CCCC2)c2ccc(OC)c(OC)c2)cc1 (stereo not given)	.	-23%	1	7%	-38%
Nc1ccc(C23CC4CC(CC(O)(C4)C2)C3)cc1	3%	14µM*	0	1%	2%
CCc1nnc(NC(=O)C23CC4CC(CC(C4)C2)C3)s1	.	-10%	-2	-21%	11µM*
CN(Cc1ccccc1)/[N+]([O-])=N/Oc1ccc([N+](=O)[O-])cc1[N+](=O)[O-]	.	.	.	.	-47%
Cc1ccc(C(=O)N/C(=C\c2ccccc2)C(=O)OCc2ccccc2)cc1	3%	-2%	-1	-37%	7.9µM*
CC(=O)c1cccc(NC(=S)NC(=O)c2ccc(Br)cc2)c1	-7%	-10%	-4	-39%	?
Brc1ccccc1-c1nnc(-c2cccnc2)o1	-1%	-9%	-1	12%	88%
COC(=O)CCNC(=O)c1ccc2nc(Cc3ccc(OC)cc3)oc2c1	.	.	0	13%	1%
c1ccc(-c2nn3c(Cn4nnc5ccccc54)nnc3s2)cc1	-5%	-11%	-2	-12%	14%
CN1/C(=C\C=C(C#N)C#N)C(C)(C)c2ccccc21	-16%	6%	143*	8%	-1%
Cn1cc(C(=O)NCc2ccccc2)c(=O)c2cc(S(=O)(=O)N3CCCCCC3)ccc21	.	-9%	.	.	.
CCCOC(=O)c1ccc(NC(=O)C2CCCO2)cc1 (stereo not given)	-3%	-4%	-2	-5%	11µM*
O=C(NCCc1ccc(Cl)cc1)c1ccc2c(c1)N(Cc1ccccc1)C(=O)CS2	.	-1%	.	.	.
Cc1ccc(O)c(NC2=C(Cl)C(=O)N(Cc3ccccc3)C2=O)c1	8.9µM*	22µM*	-2	23%	-43%
CC1(C)CC(=O)C(C2C3=C(CC(C)(C)CC3=O)Oc3ccc4ccccc4c32)C(=O)C1 (stereo not given)	3%	-3%	0	-1%	7.9µM*
Cc1cccc(-n2ncc3c(NCCCO)ncnc32)c1	-2%	-9%	1	17%	?
CCOc1ccc(-c2cnc3cccnn23)cc1	.	.	0	.	7.1µM*
CC(=O)c1ccc(NC(=O)c2ccc(N3CCCC3=O)cc2)cc1	.	.	0	-5%	17%
CCCS(=O)(=O)Nc1cccc(-c2cn3ccc(C)cc3n2)c1	.	3%	.	.	.
COc1ccc(-c2cc(-c3cc(F)ccc3O)[nH]n2)cc1OC	0%	-10%	-4	-7%	10µM*
COc1ccc2nc3oc(C(=O)N4CCCCC4)cc3cc2c1	-9%	23%	-3	6%	7.1µM*
SMILES	PKM2 activator	Apoferritin bind	IL2 activator	Integrin act MD	BRCA1 expr up
C=Cc1ccc(Cn2nc(-c3ccc(C)cc3)ccc2=O)cc1	.	16µM*	0	-19%	-25%
Cc1ccc(P(C)(=O)c2ccc(C)cc2)cc1	4%	-2%	-1	-9%	17%
Cc1ccc(OC(=O)c2ccc3nc(C)sc3c2)cc1	5%	-7%	394*	?	0%
CCOc1cc(/C=C2/C(=O)ON=C2C)ccc1OCc1ccccc1F	16µM*	-17%	0	-47%	-19%
COc1cncc(C#Cc2ccccn2)c1	.	.	0	.	4.5µM*
NC(=O)N/N=C/c1ccc(-c2ccc([N+](=O)[O-])cc2)o1	3%	-19%	0	-5%	42%
O=c1c(-c2ccc(O)cc2)coc2cc(OC3OC(CO)C(O)C(O)C3O)cc(O)c12 (stereo not given)	-16%	47%	3	11%	8.9µM*
Cc1ccc(S(=O)(=O)Nc2cc3c(cc2NCc2ccccc2)n(C)c(=O)n3C)c(C)c1	.	1%	.	.	.
CCN(Cc1ccccc1)c1ccc(/C=N/N2CCOCC2)cc1	-10%	-4%	-2	-15%	62%
CC[C@H](C)[C@H](NC(=O)[C@H](Cc1ccc(O)cc1)NC(=O)[C@@H](NC(=O)[C@H](CCCNC(=N)N)NC(=O)[C@@H](N)CC(=O)O)C(C)C)C(=O)N[C@@H](Cc1cnc[nH]1)C(=O)N1CCC[C@H]1C(=O)N[C@@H](Cc1ccccc1)C(=O)N[C@@H](Cc1cnc[nH]1)C(=O)N[C@@H](CC(C)C)C(=O)N[C@@H](CC(C)C)C(=O)N[C@H](C(=O)N[C@@H](Cc1ccc(O)cc1)C(=O)N[C@@H](CO)C(=O)O)C(C)C	.	-16%	.	.	.
c1ccc(CCn2nnc3ccccc32)cc1	-10%	-2%	-1	22%	13µM*
Cc1cccn2cc(-c3ccc(F)cc3)nc12	-12%	-9%	0	8%	100%
O=C(NCCc1ccccc1)Nc1ccc(Cl)cc1	8%	3%	0	26%	5µM*
Nc1cccc2cccnc12	.	.	.	.	0%
CCCCn1c(=O)[nH]c(=O)c2c1nc(-c1ccc(-c3ccccc3Br)o1)n2CC	16µM*	-21%	2	1%	-35%
C=C1CCN(C(CC(C)C)C(=O)Nc2nc3ccc(Cl)cc3s2)S(=O)(=O)c2ccccc21 (stereo not given)	.	-7%	.	.	.
CC1=Nn2c(nc3sc4c(c3c2=O)CCCC4)SC1	-12%	-4%	0	11%	7.1µM*
COCCN1C=C(C(=O)OC)C(c2cc(Br)c(OC)c(OC)c2)C(C(=O)OC)=C1	-3%	254%	-1	3%	-59%
CCc1nnc(NC(=O)c2ccc(S(=O)(=O)NCC(C)C)cc2)s1	2%	-12%	-3	13µM*	27%
Cc1ccc(OCCn2c(=O)sc3ccccc32)cc1	0%	-7%	-4	25%	5.6µM*
c1ccc2c(c1)NC1(CCCC1)n1c-2nc2ccccc21	-10%	-6%	1	6%	50%
Brc1ccc(-c2nnc(-c3cccnc3)o2)cc1	.	.	-4	10%	4.5µM*
CC[C@H](C)[C@H](NC(=O)[C@H](Cc1ccc(O)cc1)NC(=O)[C@@H]1CCCN1C(=O)[C@H](CCCCN)NC(=O)[C@@H](N)CCCCN)C(=O)N[C@@H](CC(C)C)C(=O)O	.	7%	.	.	.
Cn1c(SCc2ccccc2)nnc1-c1c[nH]c2ccccc12	-3%	1%	-1	5%	11µM*
COc1cc(/C=C(\C#N)C(N)=O)ccc1OCc1c(C)no[n+]1[O-]	-21%	-2%	0	-27%	-10%
O=C(c1ccc(Br)cc1)N1CCN(Cc2ccccc2)CC1	1%	-4%	-1	12%	-34%
CSc1ccccc1C(=O)Nc1ccc2c(c1)CCC2	.	0%	0	?	11µM*
O=c1cc(-c2ccc(O)cc2)oc2cc(O[C@H]3OC(CO)C(O)C(O)C3O)cc(O)c12 (stereo not given in full)	.	0%	.	.	.
Clc1ccc(Cc2nnc(-c3ccccc3Br)o2)cc1	-2%	-3%	-1	17%	14µM*
Cn1ncc(S(=O)(=O)Cc2ccccc2)c(Cl)c1=O	15%	-6%	-1	-21%	16%
